This is an account of results in paper PMC7862700, “An all-to-all approach to the identification of sequence-specific readers for epigenetic DNA modifications on cytosine”.

Common to all, as to experiment: DAPPL (digital affinity profiling via proximity ligation, sequencing); 10 mM Tris-HCl pH 7.5, 50 mM NaCl, 1 mM DTT, 4% glycerol, room temperature, 30 min; GST-TFs on glutathione beads, 16-mer random dsDNA library, 0.1% formaldehyde crosslink after washing; high values mean tight binding
Common to all, as to details: protein: recombinant; tags: N-terminal GST; dsDNA, one strand shown

One assay addresses T1, ELK1 (Homo sapiens, UniProt P19419 1-428).
T1 sequence: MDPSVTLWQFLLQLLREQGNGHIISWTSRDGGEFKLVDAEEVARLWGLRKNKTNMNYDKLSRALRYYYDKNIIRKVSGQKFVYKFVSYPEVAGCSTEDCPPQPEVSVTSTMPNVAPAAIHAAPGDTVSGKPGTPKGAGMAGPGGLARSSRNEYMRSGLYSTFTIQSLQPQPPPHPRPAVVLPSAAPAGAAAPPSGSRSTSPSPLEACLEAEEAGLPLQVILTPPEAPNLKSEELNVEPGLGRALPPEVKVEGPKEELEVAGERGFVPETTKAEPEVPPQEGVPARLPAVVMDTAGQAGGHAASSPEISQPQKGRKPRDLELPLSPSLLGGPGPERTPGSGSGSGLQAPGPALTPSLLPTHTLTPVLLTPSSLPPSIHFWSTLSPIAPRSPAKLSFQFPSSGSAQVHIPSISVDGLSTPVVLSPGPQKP
The method, boiled down:
(§1)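 A tag-only sample was pooled with DNA-barcoded human transcription factors that had been expressed in yeast as GST fusions and captured on glutathione beads. The pools were incubated for 30 min at room temperature with 200 nmole of a random double-stranded 16-mer DNA library in Tris/NaCl/DTT/glycerol buffer, then washed, crosslinked with 0.1% formaldehyde, proximity-ligated (BsaI/T4 ligase, 1 h, 37 °C), PCR-amplified and sequenced on an Illumina NextSeq500. Binding signal is each hexamer's read frequency for a factor divided by its frequency for the tag-only sample.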

The next assay concerns the target T2, GABPA (Homo sapiens, UniProt Q06546 1-454).
T2 sequence: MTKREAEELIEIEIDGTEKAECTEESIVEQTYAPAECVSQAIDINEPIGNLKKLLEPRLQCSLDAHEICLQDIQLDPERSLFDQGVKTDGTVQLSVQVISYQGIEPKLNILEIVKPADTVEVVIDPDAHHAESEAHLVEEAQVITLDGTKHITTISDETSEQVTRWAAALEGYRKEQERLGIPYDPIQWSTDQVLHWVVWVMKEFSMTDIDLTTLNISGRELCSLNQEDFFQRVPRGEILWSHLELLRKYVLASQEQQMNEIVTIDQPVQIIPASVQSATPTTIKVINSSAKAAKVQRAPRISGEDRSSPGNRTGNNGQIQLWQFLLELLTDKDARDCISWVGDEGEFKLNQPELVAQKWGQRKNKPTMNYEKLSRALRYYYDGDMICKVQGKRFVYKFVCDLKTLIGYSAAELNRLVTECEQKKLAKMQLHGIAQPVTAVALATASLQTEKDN
The essentials:
as §1

For a further assay, the target named is T3, ERG (Homo sapiens, UniProt P11308 1-479).
T3 sequence: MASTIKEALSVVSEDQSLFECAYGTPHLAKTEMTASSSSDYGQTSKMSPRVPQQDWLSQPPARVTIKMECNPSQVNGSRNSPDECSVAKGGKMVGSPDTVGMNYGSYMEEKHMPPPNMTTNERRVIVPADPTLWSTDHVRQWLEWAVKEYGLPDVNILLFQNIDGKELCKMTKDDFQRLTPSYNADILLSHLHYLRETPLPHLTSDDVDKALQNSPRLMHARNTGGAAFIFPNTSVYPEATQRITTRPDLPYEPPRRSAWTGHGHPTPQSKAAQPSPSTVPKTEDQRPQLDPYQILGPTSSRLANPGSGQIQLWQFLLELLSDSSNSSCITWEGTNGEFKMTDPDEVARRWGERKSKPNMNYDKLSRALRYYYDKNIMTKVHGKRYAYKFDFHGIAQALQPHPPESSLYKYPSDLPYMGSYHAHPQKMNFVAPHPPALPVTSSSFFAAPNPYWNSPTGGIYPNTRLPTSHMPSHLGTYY
The method, boiled down: as §1

The target in the next assay is ELF1 (Homo sapiens, UniProt P32519 1-619). The method, boiled down: as §1
Chain of ELF1 (P32519 whole entry): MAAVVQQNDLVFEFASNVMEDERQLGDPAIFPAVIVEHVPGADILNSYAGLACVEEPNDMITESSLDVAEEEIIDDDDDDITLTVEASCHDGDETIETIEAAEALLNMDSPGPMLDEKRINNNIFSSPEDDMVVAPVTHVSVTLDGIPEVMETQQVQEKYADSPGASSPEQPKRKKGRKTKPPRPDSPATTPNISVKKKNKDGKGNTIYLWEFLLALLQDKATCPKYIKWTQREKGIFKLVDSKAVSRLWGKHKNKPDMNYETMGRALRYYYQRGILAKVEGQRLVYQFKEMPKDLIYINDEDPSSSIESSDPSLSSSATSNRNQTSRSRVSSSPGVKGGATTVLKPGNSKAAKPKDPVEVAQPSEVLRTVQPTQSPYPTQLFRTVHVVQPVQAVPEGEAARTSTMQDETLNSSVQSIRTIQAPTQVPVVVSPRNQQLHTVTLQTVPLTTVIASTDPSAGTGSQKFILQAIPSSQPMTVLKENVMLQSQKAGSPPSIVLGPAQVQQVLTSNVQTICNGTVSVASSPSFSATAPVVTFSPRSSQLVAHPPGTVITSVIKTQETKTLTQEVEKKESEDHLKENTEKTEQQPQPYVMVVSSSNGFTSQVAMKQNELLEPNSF
In another assay the target is T4, ELK3 (Homo sapiens, UniProt P41970 1-407).
T4 sequence: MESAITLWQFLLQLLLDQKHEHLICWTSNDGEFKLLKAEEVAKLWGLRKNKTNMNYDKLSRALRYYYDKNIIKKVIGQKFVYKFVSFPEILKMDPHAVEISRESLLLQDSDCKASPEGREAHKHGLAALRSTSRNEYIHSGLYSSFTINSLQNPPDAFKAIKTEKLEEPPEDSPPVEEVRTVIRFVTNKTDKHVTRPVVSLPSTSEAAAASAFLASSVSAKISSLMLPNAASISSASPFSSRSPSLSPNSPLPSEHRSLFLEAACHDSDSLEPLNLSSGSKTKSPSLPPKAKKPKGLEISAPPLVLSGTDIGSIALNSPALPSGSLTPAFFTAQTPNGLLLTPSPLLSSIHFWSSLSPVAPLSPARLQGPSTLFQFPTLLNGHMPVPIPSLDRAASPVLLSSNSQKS
The essentials: as §1

Another assay concerns the target ETV5 (Homo sapiens, UniProt P41161 1-510). The essentials: as §1
For another assay, the target named is T5, SPIC (Homo sapiens, UniProt Q8N5J4 1-248).
T5 sequence: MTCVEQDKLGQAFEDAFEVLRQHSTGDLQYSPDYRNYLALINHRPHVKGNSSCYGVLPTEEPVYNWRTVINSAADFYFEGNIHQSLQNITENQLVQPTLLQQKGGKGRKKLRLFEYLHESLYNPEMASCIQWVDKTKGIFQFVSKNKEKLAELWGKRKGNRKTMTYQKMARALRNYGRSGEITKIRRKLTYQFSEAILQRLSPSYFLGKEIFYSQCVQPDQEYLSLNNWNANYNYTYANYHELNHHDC
The essentials:
as §1

A further assay has as its target ELF4 (Homo sapiens, UniProt Q99607 1-663). The essentials:
as §1

The target in the next assay is T6, ELK4 (Homo sapiens, UniProt P28324-2 1-405).
T6 sequence: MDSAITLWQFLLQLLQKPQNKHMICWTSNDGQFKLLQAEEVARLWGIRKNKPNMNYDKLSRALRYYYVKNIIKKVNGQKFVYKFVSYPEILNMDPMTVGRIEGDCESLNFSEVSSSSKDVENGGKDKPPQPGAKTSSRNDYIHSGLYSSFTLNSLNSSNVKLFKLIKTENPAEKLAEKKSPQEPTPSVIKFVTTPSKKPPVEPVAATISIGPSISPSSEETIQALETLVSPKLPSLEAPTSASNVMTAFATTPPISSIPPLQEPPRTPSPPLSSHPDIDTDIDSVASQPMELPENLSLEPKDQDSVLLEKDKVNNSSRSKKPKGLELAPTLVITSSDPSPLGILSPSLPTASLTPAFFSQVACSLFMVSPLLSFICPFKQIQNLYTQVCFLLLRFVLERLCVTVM
The essentials: as §1

A further assay concerns the target T7, ERF (Homo sapiens, UniProt P50548 1-548).
T7 sequence: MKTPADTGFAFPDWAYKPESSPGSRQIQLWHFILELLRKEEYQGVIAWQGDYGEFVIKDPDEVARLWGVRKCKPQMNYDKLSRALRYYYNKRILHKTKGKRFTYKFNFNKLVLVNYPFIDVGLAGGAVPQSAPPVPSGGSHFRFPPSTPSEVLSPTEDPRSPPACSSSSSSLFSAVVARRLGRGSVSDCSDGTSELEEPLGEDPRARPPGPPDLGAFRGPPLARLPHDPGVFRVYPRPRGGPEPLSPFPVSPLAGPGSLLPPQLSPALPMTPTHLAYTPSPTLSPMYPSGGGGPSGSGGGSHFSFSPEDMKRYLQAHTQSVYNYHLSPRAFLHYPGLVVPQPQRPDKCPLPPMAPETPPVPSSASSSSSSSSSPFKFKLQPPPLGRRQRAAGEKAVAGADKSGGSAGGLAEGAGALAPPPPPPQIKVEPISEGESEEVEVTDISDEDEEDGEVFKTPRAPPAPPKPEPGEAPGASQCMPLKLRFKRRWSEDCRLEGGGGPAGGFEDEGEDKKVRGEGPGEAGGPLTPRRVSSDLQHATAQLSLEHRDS
The essentials: as §1

The target of a further assay is T8, ETS2 (Homo sapiens, UniProt P15036 1-469).
T8 sequence: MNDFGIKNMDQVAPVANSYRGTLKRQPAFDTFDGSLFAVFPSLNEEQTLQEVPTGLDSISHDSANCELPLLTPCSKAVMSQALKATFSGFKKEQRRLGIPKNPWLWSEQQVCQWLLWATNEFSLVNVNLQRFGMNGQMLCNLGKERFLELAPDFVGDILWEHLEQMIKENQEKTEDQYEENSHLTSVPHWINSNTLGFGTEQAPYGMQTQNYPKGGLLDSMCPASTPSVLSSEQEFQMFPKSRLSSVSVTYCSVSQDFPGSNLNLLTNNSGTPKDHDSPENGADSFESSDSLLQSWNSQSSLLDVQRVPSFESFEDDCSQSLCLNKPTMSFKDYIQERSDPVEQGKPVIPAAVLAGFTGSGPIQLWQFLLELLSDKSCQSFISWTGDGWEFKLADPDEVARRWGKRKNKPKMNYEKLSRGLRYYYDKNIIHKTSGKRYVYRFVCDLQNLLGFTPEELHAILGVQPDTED
The essentials: as §1

The next assay deals with ETV6 (Homo sapiens, UniProt P41212 1-452). The essentials:
as §1

Chain of ETV6 (P41212 whole entry): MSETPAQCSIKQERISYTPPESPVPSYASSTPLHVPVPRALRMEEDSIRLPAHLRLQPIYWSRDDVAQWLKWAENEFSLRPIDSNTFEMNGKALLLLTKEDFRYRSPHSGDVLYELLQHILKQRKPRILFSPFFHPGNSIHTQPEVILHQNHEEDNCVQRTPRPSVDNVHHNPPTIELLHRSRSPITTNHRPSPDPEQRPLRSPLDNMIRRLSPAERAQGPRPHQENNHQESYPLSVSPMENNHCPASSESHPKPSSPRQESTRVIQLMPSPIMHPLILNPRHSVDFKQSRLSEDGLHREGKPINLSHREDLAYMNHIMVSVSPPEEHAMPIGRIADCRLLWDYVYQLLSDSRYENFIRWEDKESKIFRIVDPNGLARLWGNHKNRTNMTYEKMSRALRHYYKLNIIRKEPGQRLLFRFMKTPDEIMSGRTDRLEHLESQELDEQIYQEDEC
Chain of ETV5 (P41161 whole entry): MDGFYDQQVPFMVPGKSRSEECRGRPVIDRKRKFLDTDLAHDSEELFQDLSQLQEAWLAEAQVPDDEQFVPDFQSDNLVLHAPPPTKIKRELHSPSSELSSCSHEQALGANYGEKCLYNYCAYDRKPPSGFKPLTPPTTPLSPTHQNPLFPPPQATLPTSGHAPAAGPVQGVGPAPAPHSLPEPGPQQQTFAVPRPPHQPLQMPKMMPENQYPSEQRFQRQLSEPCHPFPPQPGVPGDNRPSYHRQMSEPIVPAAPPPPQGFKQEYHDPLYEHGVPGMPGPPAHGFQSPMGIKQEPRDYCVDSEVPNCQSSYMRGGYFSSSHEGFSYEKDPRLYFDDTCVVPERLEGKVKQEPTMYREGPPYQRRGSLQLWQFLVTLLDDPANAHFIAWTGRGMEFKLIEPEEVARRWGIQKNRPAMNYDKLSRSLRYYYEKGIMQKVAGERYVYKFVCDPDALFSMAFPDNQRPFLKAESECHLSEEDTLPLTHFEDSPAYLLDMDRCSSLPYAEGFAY
Chain of ELF4 (Q99607 whole entry): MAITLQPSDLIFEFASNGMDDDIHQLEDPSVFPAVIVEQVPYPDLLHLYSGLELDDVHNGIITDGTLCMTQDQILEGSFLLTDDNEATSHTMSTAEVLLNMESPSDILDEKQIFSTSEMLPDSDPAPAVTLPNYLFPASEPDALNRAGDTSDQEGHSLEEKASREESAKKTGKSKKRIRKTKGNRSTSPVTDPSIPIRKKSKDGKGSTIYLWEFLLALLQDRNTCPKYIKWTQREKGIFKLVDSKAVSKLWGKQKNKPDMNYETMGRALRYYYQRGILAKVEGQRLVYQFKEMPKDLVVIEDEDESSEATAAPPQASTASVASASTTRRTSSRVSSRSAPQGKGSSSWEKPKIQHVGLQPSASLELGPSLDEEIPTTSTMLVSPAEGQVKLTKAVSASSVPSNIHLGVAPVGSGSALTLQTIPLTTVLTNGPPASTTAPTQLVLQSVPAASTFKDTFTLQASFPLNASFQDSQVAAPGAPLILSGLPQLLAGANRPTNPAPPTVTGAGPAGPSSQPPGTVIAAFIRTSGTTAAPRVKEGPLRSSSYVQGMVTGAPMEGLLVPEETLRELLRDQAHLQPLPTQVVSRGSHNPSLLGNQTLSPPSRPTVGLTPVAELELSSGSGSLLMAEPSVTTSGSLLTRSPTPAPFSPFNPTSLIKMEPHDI

On to CGCCCA, for which the binding signal with ELK1 is 1.13 fold enrichment (6-mer frequency, TF over GST control); with GABPA, 1.11 fold enrichment (6-mer frequency, TF over GST control); with ERG it was 1.06 fold enrichment (6-mer frequency, TF over GST control); with ELF1, 1.04 fold enrichment (6-mer frequency, TF over GST control); with ELK3, 1.04 fold enrichment (6-mer frequency, TF over GST control); with ETV5, 1.01 fold enrichment (6-mer frequency, TF over GST control). Further, the binding signal with SPIC is 1.06 fold enrichment (6-mer frequency, TF over GST control); with ELF4, 1.04 fold enrichment (6-mer frequency, TF over GST control); in the assay with ELK4, 1.04 fold enrichment (6-mer frequency, TF over GST control); in the assay with ERF it was 1.08 fold enrichment (6-mer frequency, TF over GST control); in the assay with ETS2, 1.04 fold enrichment (6-mer frequency, TF over GST control); with ETV6 it was 1.09 fold enrichment (6-mer frequency, TF over GST control).
